Laboratory results taken from PubChem BioAssay AID1159580 (chemical genetic matrix, 2015).
Several values for one entry are separate records, joined by “and”; a condition that tells them apart may be missing. Equal entries are not always repeated. The campaign covered roughly 5,500 compounds. About 2,000 (36%) were called active. Another 18% or so got no clear call; they are omitted. Cut-off read from the data, not from the text of the source: active = normalized growth mostly below about 0.91 (no sharp cut-off); inconclusive = no clear call, values can overlap the other calls; inactive = mostly above about 0.92. The list shows a part of the results.

Assay: chemical genetic growth profiling, strain panel (AID 1159580);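 note: tested at 20 µM; growth read once vehicle control cultures reached saturation at 30 °C; 1 = growth at the plate median or of vehicle wells; lower values mean less growth of the strain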
Settings: S. cerevisiae deletion strains, growth OD

Measured: normalized growth

CCCNC(C)C(=O)Nc1ccccc1C (stereo not given)
inactive: locus YAL013W, strain DEP1, active compounds read low 1.01 | locus YAL021C, strain ccr4, active compounds read low 1.01 | locus YAL026C, strain drs2, active compounds read low 1.01 | locus YAL030W, strain snc1, active compounds read low 0.995 | locus YAL040C, strain CLN3, active compounds read low 1.07 | locus YBL061C, strain skt5, active compounds read low 1.01 | locus YBR009C, strain hhf1, active compounds read low 1.01 | locus YBR021W, strain FUR4, active compounds read low 1.01 | locus YBR023C, strain chs3, active compounds read low 1 | locus YBR171W, strain sec66, active compounds read low 1.01 | locus YBR229C, strain ROT2, active compounds read low 1.01 | locus YBR231C, strain swc5, active compounds read low 1.01 | locus YBR279W, strain paf1, active compounds read low 1.01 | locus YCL011C, strain gbp2, active compounds read low 0.999 | locus YCL016C, strain dcc1, active compounds read low 1.01 | locus YCL029C, strain bik1, active compounds read low 1 | locus YCL061C, strain MRC1 (second series), active compounds read low 1.01 | locus YCL061C, strain MRC1, active compounds read low 0.997 | locus YCL069W, strain vba3, active compounds read low 1.01 | locus YCR088W, strain abp1, active compounds read low 1.01 | locus YDL005C, strain med2, active compounds read low 1 | locus YDL035C, strain GPR1, active compounds read low 1.01 | locus YDL040C, strain nat1, active compounds read low 1.01 | locus YDL074C, strain BRE1, active compounds read low 1.02 | locus YDL101C, strain DUN1, active compounds read low 1.02 | locus YDL134C, strain PPH21, active compounds read low 1.01 | locus YDL185W, strain tfp1, active compounds read low 0.997 | locus YDL192W, strain arf1, active compounds read low 0.996 | locus YDR001C, strain nth1, active compounds read low 1 | locus YDR069C, strain doa4, active compounds read low 1.02 | locus YDR101C, strain arx1, active compounds read low 1 | locus YDR137W, strain rgp1, active compounds read low 1.03 | locus YDR150W, strain NUM1, active compounds read low 1.01 | locus YDR159W, strain sac3, active compounds read low 1 | locus YDR162C, strain NBP2, active compounds read low 1.01 | locus YDR195W, strain ref2 1.01 | locus YDR297W, strain sur2, active compounds read low 1 | locus YDR318W, strain mcm21, active compounds read low 0.998 | locus YDR334W, strain swr1, active compounds read low 0.998 | locus YDR335W, strain msn5, active compounds read low 1.01 | locus YDR363W, strain ESC2, active compounds read low 1.05 | locus YDR388W, active compounds read low 0.99 | locus YDR392W, strain spt3, active compounds read low 1.01 | locus YDR502C, strain sam2, active compounds read low 0.991 | locus YEL003W, strain gim4, active compounds read low 0.998 | locus YEL037C, strain rad23, active compounds read low 0.994 | locus YEL061C, strain CIN8 (second series), active compounds read low 1.01 | locus YEL061C, strain CIN8, active compounds read low 1.01 | locus YER002W, strain NOP16, active compounds read low 0.995 | locus YER015W, strain faa2, active compounds read low 0.984 | locus YER016W, strain bim1, active compounds read low 0.999 | locus YER110C, active compounds read low 0.991 | locus YER111C, strain swi4, active compounds read low 1 | locus YER155C, strain BEM2 (second series), active compounds read low 1.01 | locus YER155C, strain BEM2, active compounds read low 1.01 | locus YER167W, strain BCK2, active compounds read low 1 | locus YFR010W, strain ubp6, active compounds read low 0.992 | locus YGL078C, strain dbp3, active compounds read low 0.987 | locus YGL086W, strain mad1, active compounds read low 0.993 | locus YGL167C, strain pmr1, active compounds read low 1.01 | locus YGL173C, strain kem1, active compounds read low 1 | locus YGL227W, strain vid30, active compounds read low 1 | locus YGL240W, strain doc1, active compounds read low 1.01 | locus YGL248W, strain PDE1, active compounds read low 1.02 | locus YGL253W, strain hxk2, active compounds read low 1.01 | locus YGR078C, strain PAC10, active compounds read low 1 | locus YGR135W, strain pre9, active compounds read low 0.957 | locus YGR229C, strain SMI1, active compounds read low 0.99 and 1.01 | locus YGR252W, strain gcn5, active compounds read low 0.911 | locus YHR013C, strain ard1, active compounds read low 1.01 | locus YHR027C, strain rpn1, active compounds read low 1.01 | locus YHR030C, strain SLT2, active compounds read low 1.01 and 1.04 | locus YHR079C, strain IRE1 (second series), active compounds read low 1.01 | locus YHR079C, strain IRE1, active compounds read low 1.06 | locus YHR094C, strain hxt1, active compounds read low 0.982 | locus YHR129C, strain ARP1, active compounds read low 1.01 | locus YHR142W, strain chs7, active compounds read low 1 | locus YHR200W, strain rpn10, active compounds read low 0.999 | locus YIL066C, strain RNR3, active compounds read low 1.02 | locus YIL073C, strain SPO22, active compounds read low 0.989 | locus YIL125W, strain kgd1, active compounds read low 0.981 | locus YIR030C, strain dcg1, active compounds read low 0.994 | locus YJL092W, strain hpr5, active compounds read low 1 | locus YJL095W, strain BCK1 (second series), active compounds read low 1.01 | locus YJL095W, strain BCK1, active compounds read low 1.02 and 1.05 | locus YJL115W, strain asf1, active compounds read low 1.01 | locus YJL129C, strain trk1, active compounds read low 1.01 | locus YJL134W, strain LCB3, active compounds read low 1.01 | locus YJL154C, strain vps35, active compounds read low 1 | locus YJL164C, strain tpk1, active compounds read low 0.958 | locus YJL166W, strain qcr8, active compounds read low 0.999 | locus YJL168C, strain set2, active compounds read low 0.991 | locus YJL187C, strain SWE1 (second series), active compounds read low 1.02 | locus YJL187C, strain SWE1, active compounds read low 0.999 | locus YJR043C, strain POL32, active compounds read low 1
